# In PubChem BioAssay (NCATS):
# Results filed as inconclusive are left out. Entries that show only a call come without a potency. Calls of active or inactive are those of the source. The call rests on the fitted dose curve; in most records, active means well fitted inhibition curve with a large enough effect; inconclusive means small, poorly fitted or top-dose-only effect; inactive means flat fitted curve, though single readings scatter. Where a SMILES comes first, the peptide text is derived from it. [ ]: non-standard residue; d: D form. pGlu = O=C1CC[C@@H](C(=O)O)N1
# Tested on: Zika virus NS2B-NS3 protease
# Experiment: Primary screen GU AMC qHTS for Zika virus inhibitors (AID 1347154); further: nearly all actives have a fitted effect of over 70% in size
# Conditions: Zika NS2B-NS3 unlinked protease, AMC fluorogenic substrate; series mostly up to 54.1 µM
# Text: Avindra Nath, Ph.D., National Institute of Neurological Disorders and Stroke (NINDS), Bethesda, MD
# Radhakrishnan Padmanabhan, Ph.D., Georgetown University (GU), Washington D.C.
# Zika Virus causes congenital defects, including microcephaly and is associated with Guillain-Barre syndrome, eningoencephalitis and myelitis in infected adult. […] Using a target-based approach, we hope to establish a screening paradigm to uncover novel, cell-active NS2B-NS3 protease (Zika Virus) specific inhibitors from NCATS' collection of small molecules using qHTS.
# Early Translation Branch (ETB)
# National Center for Advancing Translational Sciences (NCATS), Rockville, MD
# National Institute of Health (NIH), Bethesda, Maryland
# Padmanabhan lab provided the NS2B hydrophilic domain and NS3 protease domain in a noncovalent complex used for the unlinked assay. Control compound aprotinin is obtained from Thermo Scientific (#78432; Waltham, Massachusetts). NS2B-NS3 AMC substrate (Bz-Nle-Lys-Arg-Arg-AMC; Nle-KRR-AMC) purchased from Bachem (#I-1995; Torrance, CA). Ac-VKTGKR-AMC purchased from Genscript or Bachem, Ac-FAAGKR-AMC purchased from Genscript, Ac-GLVKRR-AMC purchased from Genscript, Ac-LKKR-AMC purchased from Genscript.
# GU AMC unlinked NS2B-NS3 protease qHTS protocol
# Briefly, 3 microL of Zika virus unlinked NS2B-NS3 protease (25 nM for linked final concentration), in assay buffer (10 mM Tris-HCl pH 8.0 with 0.01% Tween 20) was dispensed into a 1,536-well solid-bottom black plate (Greiner Bio One, Monroe, NC). […] Plates were then read immediately on a ViewLux High-throughput CCD imager (PerkinElmer, Waltham, MA) equipped with standard UV fluorescence optics (340(30) nm excitation, 450(20) nm emission) then incubated (room temperature, protected from light) for 15 minutes (~20% conversion). The change in fluorescence intensity over the 15-minute reaction period was normalized against no-inhibitor and no-enzyme controls and the resulting percent inhibition data were fitted to a 4-parameter Hill equation. Aprotinin was used as the intraplate control.
# Potency means the concentration at half of the fitted maximal effect.
row,SMILES,Potency
1,C/C=C(/C(=C/C)c1ccc(OC(C)=O)cc1)c1ccc(OC(C)=O)cc1,inactive
2,Cc1ccc(O)cc1,inactive
3,Cc1sccc1Br,inactive
4,CC(=O)[C@@]1(O)CC[C@H]2[C@@H]3C[C@H](C)C4=CC(=O)CC[C@]4(C)[C@H]3CC[C@@]21C,inactive
5,CC(CC(C#N)(c1ccccc1)C(C)C)N(C)C (stereo not given),inactive
6,O=C1Cc2cc(Cl)ccc2N1,inactive
7,O=C(CCCCC(=O)Nc1c(I)cc(I)c(C(=O)O)c1I)Nc1c(I)cc(I)c(C(=O)O)c1I,inactive
8,CCCC(=O)O[C@]1(C(=O)CCl)[C@@H](C)C[C@H]2[C@@H]3CCC4=CC(=O)C=C[C@]4(C)[C@@]3(F)C(=O)C[C@@]21C,inactive
9,CCCC(=O)c1cc(O)c(O)cc1O,5.62 µM (active)
10,Nc1c(I)cc(I)c(C(=O)N(CCC(=O)O)c2ccccc2)c1I,inactive
11,O=[N+]([O-])c1cncn1CCN1CCOCC1,inactive
12,CC(C)NC(=O)c1ccc(C=O)cc1,inactive
13,NC(=O)NC1N=C([O][Al])NC1=O (stereo not given),inactive
14,CCN(CC)CC(=O)Nc1c(C)cccc1C(=O)OC,inactive
15,CCCC(=O)O[C@]1(C(=O)COC(=O)CC)CC[C@H]2[C@@H]3CCC4=CC(=O)CC[C@]4(C)[C@H]3[C@@H](O)C[C@@]21C,inactive
16,CCCCCCCCCCCCCCCCCCN(C)C,inactive
17,Cc1c(N)cccc1C(F)(F)F,inactive
18,CCC[C@H](N[C@@H](C)C(=O)N1[C@H](C(=O)O)C[C@@H]2CCCC[C@@H]21)C(=O)OCC,inactive
19,CC1c2ccccc2CN1NC(=O)c1ccc(Cl)c(S(N)(=O)=O)c1 (stereo not given),inactive
20,CC(=O)CC/C=C(\C)CC/C=C(\C)CC/C=C(\C)CCC=C(C)C,inactive

row,SMILES,Potency
1,CC(C)(C)c1cc(C=O)cc(C(C)(C)C)c1O,inactive
2,COc1ccc2c(c1)c(CC(=O)OC/C=C(\C)CC/C=C(\C)CCC=C(C)C)c(C)n2C(=O)c1ccc(Cl)cc1,inactive
3,O=C(OCCN1CCOCC1)c1cccnc1Nc1cccc(C(F)(F)F)c1,inactive
4,CCOC(=O)OCC/C(SC(=O)OCC)=C(\C)N(C=O)Cc1cnc(C)nc1N,inactive
5,CCOC(=O)C(O)c1ccccc1 (stereo not given),inactive
6,O=C(CCCl)NCc1ccccc1,inactive
7,Nc1ncnc2n[nH]c(Nc3ccc(F)cc3)c12,inactive
8,CC(C)C(=O)Nc1cccc(C(F)(F)F)c1,inactive
9,O=C1NCCN1CCN1CCC(c2cn(-c3ccc(F)cc3)c3ccc(Cl)cc23)CC1,inactive
10,O=C(NO)c1ccccc1,inactive
11,C#Cc1ccc(-c2ccccc2F)cc1,inactive
12,CC1CCCCN1CCCOC(=O)c1ccc(OC2CCCCC2)cc1 (stereo not given),inactive
13,O=C(O)C(=O)Nc1cccc(-c2nn[nH]n2)c1,inactive
14,CN1CCC(=C2c3ccccc3CCc3cccnc32)CC1,inactive
15,Cc1ccc(C(=O)C(=O)O)cc1C,inactive
16,CCOc1ccccc1OCC1CNCCO1 (stereo not given),inactive
17,CCNC(=O)[C@@H]1CCCN1C(=O)[C@H](CCCN=C(N)N)NC(=O)[C@H](CC(C)C)NC(=O)CNC(=O)[C@H](Cc1ccc(O)cc1)NC(=O)[C@H](CO)NC(=O)[C@H](Cc1c[nH]c2ccccc12)NC(=O)[C@H](Cc1cnc[nH]1)NC(=O)[C@@H]1CCC(=O)N1 ([pGlu]HWSYGLRP-NHEt),inactive
18,Oc1ccccc1-c1nnco1,inactive
19,CCCCN(CCCC)C(C(N)=O)c1ccc(OC)cc1 (stereo not given),inactive
20,CN(C)C(=O)CNC(=O)Cc1ccccc1,inactive
